Drawing on paper PMC4666376, “Characterisation of aptamer–target interactions by branched selection and high-throughput sequencing of SELEX pools”, this text covers binding signal for 6 sequences.

For this assay, the target named is PAI-1 wild type, active (human, UniProt P05121 24-402). The experiment in a line: branched SELEX with high-throughput sequencing; PAI-1 immobilised on polyclonal anti-PAI-1 antibody; HBS (10 mM HEPES pH 7.4, 140 mM NaCl), 2 mM MgCl2, 2 mM CaCl2, 0.1% BSA; RNA pool 100 nM; PAI-1 captured on antibody-coated wells; 45 min; binding temperature not stated (PAI-1 capture at room temperature); high values mean tight binding.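 Note: Pool frequency after one selection round with this target divided by frequency before selection.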 The settings on record: protein: recombinant; tags: N-terminal His6; structured_RNA; 2'-F pyrimidines.
Sequence of PAI-1 wild type, active (P05121 24-402): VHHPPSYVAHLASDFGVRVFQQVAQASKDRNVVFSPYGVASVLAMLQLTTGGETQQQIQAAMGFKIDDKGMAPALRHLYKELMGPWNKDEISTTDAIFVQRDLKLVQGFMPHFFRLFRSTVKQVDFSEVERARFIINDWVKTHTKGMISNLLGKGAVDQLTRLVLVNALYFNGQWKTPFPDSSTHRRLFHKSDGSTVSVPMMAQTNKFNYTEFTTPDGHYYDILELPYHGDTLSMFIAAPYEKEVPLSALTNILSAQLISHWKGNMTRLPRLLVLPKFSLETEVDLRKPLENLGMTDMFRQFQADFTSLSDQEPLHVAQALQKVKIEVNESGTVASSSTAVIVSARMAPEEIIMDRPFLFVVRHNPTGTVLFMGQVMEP
Take “GGGGCCACCAACGACAUUACGUAGUUUGAGAUAGUUAACUCGAACGAUUAGUUGUUGAUAUAAAUAGUGCCCAUGGAUC”: the binding signal was found to be 1.57 enrichment factor.

With “GGGGCCACCAACGACAUUAAGUUCGUCCCGCAUGGUACGAUGCGGGUCUAUGCGUUGAUAUAAAUAGUGCCCAUGGAUC”, the binding signal turned out to be 6.47 enrichment factor.

With “GGGGCCACCAACGACAUUCAACGUGCACUGUAGCUGUACAAAGCGACCAACGUUGAUAUAAAUAGUGCCCAUGGAUC”, the binding signal stood at 6.23 enrichment factor.

Consider “GGGGCCACCAACGACAUUCGACCAGACGACAAGUCGUCGCACCGUAGAGUGUAGUUGAUAUAAAUAGUGCCCAUGGAUC”, for which the binding signal was found to be 0.15 enrichment factor.

For the sequence “GGGGCCACCAACGACAUUGAGUCUCCUACACGCGUAGGUAAGUUCGUCUCAUUGUUGAUAUAAAUAGUGCCCAUGGAUC”, the binding signal turned out to be 3.79 enrichment factor.

Turning to “GGGGCCACCAACGACAUUGAACUUGUAGUACCUGUAUUGGGUAUGACCUCAGUGUUGAUAUAAAUAGUGCCCAUGGAUC”, the binding signal came to 1.61 enrichment factor.
